Mdm2 MdmX PPI = inhibitors of human Mdm2-MdmX association, primary screen, cell-based, luminescence, split luciferase, SaOS-2, uHTS | Protein Mdm4 (Homo sapiens) + E3 ubiquitin-protein ligase Mdm2 (Homo sapiens), … | SaOS-2 split-luciferase Mdm2/MdmX complementation | inhibition, % at 8 µM | 3% of 330,000 active;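 active = inhibition of at least 50% at 8 µM in the primary screen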
tim10-1 inh = growth inhibitors of tim10-1 mutant yeast, primary screen, luminescence, uHTS; S. cerevisiae tim10-1 ts strain growth, BacTiter-Glo, 24 h; 2.2% of 330,000 active; inhibition, % at 20 µM;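 active = inhibition of at least 40%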;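 also: mutant grown at 25 °C; 0% = DMSO wells with yeast and 100% = wells holding no yeast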
tim23-1 inh = growth inhibitors of tim23-1 mutant yeast, primary screen, luminescence, uHTS; S. cerevisiae tim23-1 growth, BacTiter-Glo luminescence, 24 h; inhibition, % at 20 µM; 1.3% of 330,000 active;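 active = growth inhibition of the mutant yeast at or above 50%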;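 also: temperature-sensitive mutant grown at 25 °C; plate controls were DMSO-treated mutant yeast for no effect and medium wells lacking yeast for full effect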
TIM10 inh = growth inhibitors of isogenic TIM10 control yeast, primary screen, counter-screen for tim10-1 yeast inhibitor project, luminescence, uHTS | S. cerevisiae TIM10 strain growth, BacTiter-Glo luminescence, 24 h | inhibition, % at 10 µM | 1.4% of 330,000 active | AID 463195, 2010;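 active = inhibition of 40% or more at the single tested concentration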;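 also: wild-type TIM10 isogenic control strain grown at permissive 25 °C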
MPTP inh = mitochondrial permeability transition pore inhibitors, primary screen, biochemical, isolated mouse mitochondria, absorbance. Ca2+ swelling absorbance, 30 min. inhibition, % at 10 µM. 1.4% of 360,000 active. AID 602449, 2012;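 active = inhibition of 50% or more, scaled per plate between neutral and stimulator controls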;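 also: 0% = DMSO wells given calcium and 100% = 1 mM EGTA wells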
Mdm2 MdmX conf = Mdm2-MdmX complex disruptors, retested hits, confirmation, luminescence, single concentration. shares compounds with Mdm2 MdmX PPI. Mdm2-MdmX binding, luminescent assay. inhibition, % at 8 µM. 55% of 10,000 active. AID 489028, 2010; in the data active = inhibition above about 40%
Full FLuc ctr = full-length luciferase signal inhibition, confirmation, counter-screen for Mdm2/MdmX interaction inhibitor project, cell-based, single concentration, SaOS-2; shares compounds with Mdm2 MdmX PPI; SaOS-2 full-length luciferase counterscreen, luminescence; inhibition, % at 8 µM; 77% of 6,200 active; AID 504607, 2011;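 active = mean inhibition at 8 µM reaching about 37%, which flags the compound as non-specific, limit read from the data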;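 also: p53-null SaOS-2 cells with luciferase driven by a doxycycline-inducible promoter; compound on cells about two nights before reading with doxycycline added after day one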
Rh123 counter = fluorescence retest of MPTP screen hits in isolated mitochondria, single concentration; shares compounds with MPTP inh; membrane potential, Rhodamine 123 fluorescence; inhibition, % at 10 µM; 78% of 5,000 active; AID 624504, 2012; in the data active = inhibition above about 22%;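 also: 0% = DMSO vehicle and 100% = positive control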
MPTP swell DR = mitochondrial permeability transition pore inhibitors, dose response, biochemical, absorbance, uHTS hits | isolated mitochondria swelling | 58% of 780 active | shares compounds with MPTP inh | AID 651561, 2012 | IC50, µM; in the data active = IC50 below about 20 µM
MPTP cs DR = fluorescent counter-screen in isolated mitochondria, dose response, counter-screen for MPTP inhibitor project, biochemical, fluorescence, uHTS hits; isolated mitochondria counterscreen, fluorescence read-out; IC50, µM; shares compounds with MPTP inh; 49% of 780 active; in the data active = IC50 below about 80 µM
Starred values were filed as active, the others as inactive; i = inactive; . = not tested or not shown. This is a sample that favours compounds with a hit; in the whole collection about 6.3% have one here.

SMILES	Mdm2 MdmX PPI	tim10-1 inh	tim23-1 inh	TIM10 inh	MPTP inh	Mdm2 MdmX conf	Full FLuc ctr	Rh123 counter	others
CS(=O)(=O)Nc1cccc(-c2ccc3nncn3c2)c1	.	.	.	.	-0.2	.	.	.
Cc1cc(C)c2nc(NC(=O)c3ccc([N+](=O)[O-])o3)sc2c1	32.1	8.0	8.5	-1.2	3.0	.	.	.
O=C(N/N=C/c1cn(-c2cccs2)nc1-c1ccccc1)c1ccccc1O	62.5*	34.9	32.7	37.1	98.6*	15.3	.	31.9*
CCn1nc([N+](=O)[O-])c(C(C#N)c2nc3cc(C(F)(F)F)ccc3s2)c(Cl)c1=O (configuration not stated)	76.1*	22.0	39.6	21.3	113.9*	72.4*	49.8*	12.2
O=C(Nc1cc(Cl)cc(Cl)c1)Nc1cnccn1	75.4*	9.6	-5.0	1.9	62.2*	29.6	.	101.3*
Cn1c(=O)c2c(SCC(=O)N3CCCc4ccccc43)nc(CC(C)(C)C)nc2n(C)c1=O	69.1*	11.1	18.8	-9.9	62.5*	25.9	.	-6.6
Cc1cccc(C)c1NS(=O)(=O)c1ccc(NC(=O)c2ccc(Cl)c([N+](=O)[O-])c2)cc1	98.5*	7.0	3.0	3.3	74.5*	68.7*	58.7*	80.7*
Cc1cccc(C(=O)N2CCC[C@H]2C(=O)N2CCC[C@H]2C(=O)NCc2ccncc2)c1	.	.	.	.	-0.2	.	.	.
O=C(CC(=O)c1ccccc1O)c1cccc(F)c1	19.1	6.6	34.3	-5.5	6.8	.	.	.
CCOC(=O)C1=CN(CC)CCC1=O	.	.	.	.	-0.4	.	.	.
NC1=NC[C@H](c2ccccc2)N1CCCCC1CCCCC1	50.8*	-3.3	-22.7	16.8	81.2*	28.4	.	37.0*
Cc1onc(-c2c(F)cccc2Cl)c1C(=O)NCc1ccc2c(c1)OCO2	18.1	3.7	1.3	-2.7	-0.7	.	.	.
CCn1cc(Br)c(C(=O)Nc2ccc(OC)cc2)n1	-23.5	-3.7	-7.3	5.3	-2.1	.	.	.
N#C/C(=N\Nc1ccc(Cl)cc1)C(=O)c1ccccc1	83.8*	28.5	22.1	-9.9	95.9*	55.5*	43.8*	82.9*
CCc1ccc2nc(N(CCCN(C)C)C(=O)c3ccc(S(=O)(=O)N4CCCC4)cc3)sc2c1	27.6	9.3	7.1	3.2	0.4	.	.	.
COc1ccc(NC(=O)CN2C(=O)NC(C)(Cc3ccc(OC)c(OC)c3)C2=O)cc1 (configuration not stated)	.	.	.	.	-1.8	.	.	.
CC(C)(C)c1ccc(Cn2c(=N)n(CC(O)c3ccco3)c3ccccc32)cc1 (configuration not stated)	97.6*	7.0	4.1	10.7	56.0*	83.8*	39.6*	21.5*
O=S(=O)(Nc1nc2ccccc2nc1Nc1ccc(N2CCOCC2)cc1)c1cc(Cl)ccc1Cl	68.4*	19.9	22.6	13.0	86.1*	29.6	73.2*	77.1*
O=[N+]([O-])c1ccc(O)c(-c2nc(-c3ccccc3)c(-c3cccs3)[nH]2)c1	85.2*	28.2	29.9	25.7	91.0*	89.0*	48.6*	85.8*
COc1ccc(C(=O)/C(C#N)=N/Nc2ccc([N+](=O)[O-])cc2)cc1	89.5*	13.0	22.1	-2.5	99.9*	91.8*	51.5*	86.5*
Cc1ccc2nc(/C(C#N)=C\c3ccc(Oc4ccc(C(F)(F)F)cc4[N+](=O)[O-])cc3)[nH]c2c1	60.7*	-12.6	-24.9	-41.0	99.4*	43.9*	75.2*	58.9*
Cc1ccccc1CN1C(=O)c2ccccc2C1c1nnnn1-c1ccc2c(c1)OCCO2 (configuration not stated)	.	.	.	.	0.8	.	.	.
Cc1c(NC(=O)c2cc3ccccc3o2)cccc1-n1cnnn1	.	.	.	.	-1.6	.	.	.
CC(=O)Oc1c(C)cc(Cl)cc1C(=O)Nc1ccc([N+](=O)[O-])cc1Cl	99.3*	19.1	12.1	30.9	84.8*	81.0*	27.7	90.9*
CCOC(=O)/C(C#N)=C/c1cn(CCOc2ccccc2)c2ccccc12	24.9	13.0	6.0	-9.3	5.7	.	.	.
SMILES	Mdm2 MdmX PPI	tim10-1 inh	tim23-1 inh	TIM10 inh	MPTP inh	Mdm2 MdmX conf	Full FLuc ctr	Rh123 counter	others
Cc1nc2c(OCc3ccc(Cl)cc3)cccn2c1N(C)C(=O)CCC1CCCC1	.	.	.	.	0.2	.	.	.
CSc1nc(Oc2ccc3ccccc3c2)c2ccccc2n1	55.4*	9.2	16.0	-1.9	80.2*	7.2	.	5.3	MPTP swell DR=9.44*;MPTP cs DR=>80
Cc1ccc(Nc2nc(NCc3ccco3)c3ccccc3n2)cc1	70.1*	7.0	-7.8	8.6	93.4*	-42.0	.	89.0*
CCCc1nc(SCC(=O)N2CCC(Cc3ccccc3)CC2)c2c(=O)n(C)c(=O)n(C)c2n1	60.4*	10.9	21.5	3.6	52.5*	41.8*	79.0*	-6.9
COc1ccc(C(=O)N2CCN(c3cnn(-c4ccccc4)c(=O)c3Cl)CC2)cc1	-0.6	3.5	17.2	-12.4	-4.5	.	.	.
CC1(C(=O)Nc2cnc3ccccc3c2)CCN1Cc1ccc(-c2ccccc2)o1 (configuration not stated)	.	.	.	.	0.8	.	.	.
N#Cc1ccsc1NC(=O)c1ccc(Cl)c([N+](=O)[O-])c1	61.0*	7.3	10.2	8.8	81.9*	55.8*	112.3*	71.2*
CCc1cc2c(=O)c(-c3cnn(-c4ccccc4)c3)c(C)oc2cc1OCC(=O)Nc1ccc(F)c(F)c1	61.7*	8.9	-6.8	10.0	80.2*	73.8*	87.0*	-3.5	MPTP swell DR=>100;MPTP cs DR=>80

Screening data as filed in PubChem.
